High-throughput results deposited in PubChem by several laboratories.
CYP2C19 activ – human CYP2C19 activators, primary screen, biochemical, luminescence; Cytochrome P450 2C19 (Homo sapiens), P33261; recombinant CYP2C19, luciferin-H EGE luminescence; stronger effect = higher value; 0 = fully inhibited enzyme, 1 = untreated enzyme; activation factor at 5 µM; 96,000 tested, under 10 active;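 active means activation factor of at least 2 at 5 µM in the primary screen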;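 further: 0 = wells with 2.5 mM tranylcypromine and 1 = vehicle-only wells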
Target sequence (P33261 whole entry, looked up): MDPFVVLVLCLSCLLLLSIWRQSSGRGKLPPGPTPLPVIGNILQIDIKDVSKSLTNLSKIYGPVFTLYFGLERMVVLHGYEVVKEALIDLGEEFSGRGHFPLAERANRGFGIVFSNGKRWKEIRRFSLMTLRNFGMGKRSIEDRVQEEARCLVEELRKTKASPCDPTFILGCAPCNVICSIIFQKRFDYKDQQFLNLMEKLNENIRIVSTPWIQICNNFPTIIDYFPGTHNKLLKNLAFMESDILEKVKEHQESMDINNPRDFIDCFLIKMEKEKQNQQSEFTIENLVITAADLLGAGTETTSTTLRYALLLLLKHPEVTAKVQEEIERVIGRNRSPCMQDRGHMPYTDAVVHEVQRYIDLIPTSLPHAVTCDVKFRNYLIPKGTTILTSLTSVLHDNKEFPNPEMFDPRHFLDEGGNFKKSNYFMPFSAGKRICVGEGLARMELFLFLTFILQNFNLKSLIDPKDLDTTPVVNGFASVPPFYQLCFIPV
E-sel TNF inh – E-selectin induction blockers in HUVEC – imaging, immunofluorescence, high content, primary screen | actives 0.71% (n = 120,000) | HUVEC TNFa-induced E-selectin immunofluorescence | inhibition, % at 2 µM;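 active means inhibition above the batch mean plus 3 SD, and confirmed as a hit on visual image review, cut at about 43% in these data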;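 further: 0% = TNF-stimulated DMSO wells and 100% = unstimulated control wells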
CYP2C9 inhib – blockers of cytochrome P450 2C9 activity – biochemical, luminescence, ADME assay, primary screen; P11712; CYP2C9 Supersomes, luciferin-H conversion; inhibition, % at 5 µM; actives 20% (n = 96,000);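 active means blocking of liver enzyme CYP2C9 beyond about 50% at 5 µM, limit read from the data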
CYP2C19 inhib – blockers of cytochrome P450 2C19 activity – biochemical, luminescence, ADME assay, primary screen; P33261; actives 21% (n = 96,000); inhibition, % at 5 µM; CYP2C19 Supersomes, luciferin-H EGE luminescence, 30 min; AID 778, 2007;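 active means CYP2C19 inhibition above a set limit at 5 µM in the primary screen, cut at about 50% in these data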;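 further: plate controls were negative control wells for no effect and 2.5 mM tranylcypromine positive control for full effect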
cytoskel mod – modifiers of F-actin cytoskeleton organization, primary screen, imaging, HUVEC, phalloidin staining, high-content imaging | inhibition, % at 2 µM | actives 0.18% (n = 91,000) | HUVEC TNFa F-actin phalloidin imaging;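 active means inhibition above the batch mean plus 3 SD and confirmed as a hit by visual image inspection, cut at about 30% in these data, passing the limit was not always enough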
CYP2C9 activ – human CYP2C9 activators, primary screen, biochemical, luminescence | Cytochrome P450 2C9 (Homo sapiens), P11712 | recombinant CYP2C9, luciferin-H conversion; stronger effect = higher value; factor 1 = untreated enzyme, 0 = blocked | activation factor at 5 µM | actives 1.4% (n = 96,000) | AID 1024, 2008;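 active means activation factor of 2 or more for CYP2C9 at a 5 µM dose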;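 further: 0 = sulfaphenazole-blocked wells and 1 = vehicle-only wells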
An asterisk follows results filed as active; nt = not tested or not shown. The list is not random: actives were taken first. Their share in the collection is about 22%.

SMILES	CYP2C19 activ	E-sel TNF inh	CYP2C9 inhib	CYP2C19 inhib	cytoskel mod	CYP2C9 activ
CCOCCCn1c(C)nc2c(c1=O)c1nc3ccccc3nc1n2CCC1=CCCCC1	0.3	14	80*	73*	32	0.2
COc1cccc(-c2nnn(CC(=O)NC3CCCC3)n2)c1OC	0.6	8	-5	39	5	1.1
O=C(NC(NCCCN1CCOCC1)(C(F)(F)F)C(F)(F)F)C1CCCCC1	0.9	nt	2	7	27	1
O=C(NCc1cccs1)C1CCCN(S(=O)(=O)c2ccc(Br)s2)C1 (configuration not stated)	1	24	-31	-3	7	1.3
CCC(=O)c1ccccc1OCCN1CCN(Cc2ccccc2)CC1	nt	18	nt	nt	nt	nt
CCn1cc(Br)c(C(=O)Nc2cccc(SC)c2)n1	0.2	15	38	81*	-45	0.6
CC1CCN(c2ccc(NC(=O)c3cccnc3)cc2)CC1	0.6	8	72*	35	1	0.3
CC(=O)n1nc(-c2ccco2)nc1SCc1ccccc1	0.3	nt	31	66*	-7	0.7
CC(OC(=O)CCN1C(=O)c2cccc([N+](=O)[O-])c2C1=O)C(=O)Nc1cc(Cl)cc(Cl)c1 (configuration not stated)	nt	95*	nt	nt	nt	nt
COc1cccc(-c2nc(CS(=O)CC(=O)NC3CCCC3)c(C)o2)c1 (configuration not stated)	0.7	nt	57*	30	nt	0.4
c1ccc2c(c1)OCC(c1nnc3sc(-c4cnccn4)nn13)O2 (configuration not stated)	0.8	-23	-4	21	0	1
O=C1c2cnc3ncnn3c2CC2c3ccccc3CCN12 (configuration not stated)	nt	26	nt	nt	nt	nt
CSCCC1NC2(C(=O)Nc3c2ccc(Cl)c3C)[C@@H]2C(=O)N(C3CCCC3)C(=O)[C@H]12 (some centres not stated)	0.1	-30	91*	91*	-30	0.1
O=P(c1ccccc1)(c1ccccc1)C(O)c1ccco1 (configuration not stated)	1	30	21	5	-5	0.8
Cc1ccc(C)c(S(=O)(=O)N2CCCOC2CNC(=O)C(=O)NCc2ccncc2)c1 (configuration not stated)	nt	-6	nt	nt	nt	nt
O=C(CCn1nnc2ccccc21)N1CCC(O)(c2cccc(F)c2)CC1	0.6	nt	52*	43	nt	0.5
Cc1sc(NC(=O)c2ccco2)nc1-c1ccccc1	0.4	-1	81*	55*	18	0.2
COC(=O)COc1ccc(S(=O)(=O)Nc2ccc3c(c2)OCO3)cc1Cl	0	-17	70*	98*	15	0.3
CCN(CC)S(=O)(=O)c1ccc(C(=O)NCc2ccc3[nH]c4c(c3c2)CCCC4)cc1	nt	-11	nt	nt	nt	nt
Cc1c(NC(=O)c2cc(C(C)C)on2)c(=O)n(-c2ccccc2)n1C	1	nt	9	0	nt	0.9
COc1ccc2cc3cc(C(=O)NCc4ccc5c(c4)OCO5)oc3nc2c1	0.6	17	64*	35	11	0.4
O=C(NCC(=O)N(Cc1cccs1)C(C(=O)NC1CCCC1)c1ccncc1)c1ccco1 (configuration not stated)	0.4	0	72*	61*	6	0.3
CCOC(=O)C1=C(C)Nc2nnnn2C1c1cccc(OC)c1OC (configuration not stated)	nt	-3	nt	nt	nt	nt
O=C(CSc1nc2ccccc2n1CCc1ccccc1)NC1CC1	nt	-14	nt	nt	nt	nt
c1csc(-c2nn3c(C4COc5ccccc5O4)nnc3s2)c1 (configuration not stated)	0.4	-37	51*	58*	10	0.5
SMILES	CYP2C19 activ	E-sel TNF inh	CYP2C9 inhib	CYP2C19 inhib	cytoskel mod	CYP2C9 activ
COc1ccc(Cl)cc1S(=O)(=O)N1CCN(C)CC1	0.4	nt	-72	55*	-9	1.7
O=C(O)C(CCCCN1C(=O)c2ccccc2C1=O)N1C(=O)c2ccccc2C1=O (configuration not stated)	1	10	35	2	-12	0.7
CN1CCN(S(=O)(=O)c2ccc(Br)s2)CC1	0.9	nt	4	9	nt	1
CCCCn1c(NC(=S)Nc2ccccc2)nc2ccccc21	nt	4	nt	nt	nt	nt
c1ncn(C23CC4CC(CC(C4)C2)C3)n1	nt	-8	nt	nt	nt	nt
CCOC(=O)CC(NC(=O)C(CC)c1ccccc1)c1ccccc1Cl (configuration not stated)	nt	21	nt	nt	nt	nt
CCCCCn1c(Sc2nc3ccccc3s2)nc2c1c(=O)[nH]c(=O)n2C	0.6	-8	51*	37	13	0.5
C=C(C)C1CCC(C)=C1COC(=O)Nc1ccccc1 (configuration not stated)	0.8	nt	37	22	24	0.6
CC(C)(C)OC(=O)N1CCCC(C(=O)CC#N)C1 (configuration not stated)	0.6	-11	66*	37	-6	0.3
CCCCCCCc1nc2c(=O)[nH]c3ccccc3c2o1	nt	-25	nt	nt	-13	nt
Cc1ccc2[nH]c3c(c2c1)CN(C(=O)CN1CCSCC1)CC3	0.5	-11	15	51*	-29	0.8
Cc1ccc(Cl)cc1NC(=O)Cn1cccc1	0.8	-16	6	20	-6	0.9
Cc1oc2c(CN3CCCC3)c(O)ccc2c(=O)c1-c1ccc(Br)cc1	1	nt	6	3	9	0.9
CCN1CCc2c(C#N)c(N3CCCCC3)nc(NCc3ccccc3)c2C1	0.7	-3	70*	30	-1	0.3
COC(=O)c1sc2cc(C(F)(F)F)cnc2c1-c1cccnc1	0.6	19	52*	38	2	0.5
CCOC(CNC(=O)c1ccc(N2CCc3ccccc32)c([N+](=O)[O-])c1)OCC	nt	0	nt	nt	nt	nt
CSc1ccccc1NC(=O)COc1ccccc1Cl	0.2	31	59*	77*	-18	0.4
Cc1c(/C=N/NC(=O)c2cc(=O)[nH]c(=O)[nH]2)c2ccccn2c1C(=O)c1ccccc1	0.9	-8	50*	9	4	0.5
Cn1c(=O)c2c(-c3ccccc3)n3c4ccccc4ncc3c2n(C)c1=O	nt	3	nt	nt	-28	nt
CCN(C(=S)NC(=O)CCc1ccccc1)c1ccccc1	nt	-6	nt	nt	nt	nt
Nc1nnc(SCC(=O)NN2C(=O)NC3(CCCCC3)C2=O)s1	nt	-21	nt	nt	nt	nt
O=C(CN(Cc1ccco1)C(=O)CNS(=O)(=O)c1ccc(F)cc1)NCCc1ccccc1	0.3	nt	61*	65*	nt	0.4
Cn1nc(C(=O)Nc2cccc(C(F)(F)F)c2)c2ccccc2c1=O	0.8	nt	-16	20	nt	1.2
O=S(=O)(Nc1ccc(Cc2ccncc2)cc1)N1CCCC1	0	-39	97*	100*	3	0
N=C(N)SCc1ccc(Cl)cc1Cl	nt	-5	nt	nt	nt	nt
COc1ccc(-c2n[nH]c(C)c2-c2cnn(-c3ccccc3)c2)c(O)c1C	0.6	-44	52*	39	17	0.5
COCCNC(=O)c1onc(CSc2cc(C)cc(C)c2)c1C(=O)O	0.8	20	33	17	27	0.7
Cc1cc(NC(=O)CN(C)S(=O)(=O)c2cccc(Cl)c2)no1	nt	-7	nt	nt	nt	nt
